# High-throughput results (PubChem BioAssay)
# HP1b chromo inh: inhibitors of HP1-beta chromodomain binding to methylated histone tails. 390,000 tested, 0.56% active. P83916. AlphaScreen HP1-beta / biotin-H3K9me3 peptide binding. AID 540317. Potency, µM (highest dose often 114 µM), without a hit: top-dose activity change, negative = inhibition, hits mostly inhibitors; further: nearly all actives have a fitted effect of over 70% in size
#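 HP1-beta protein (50 nM final) preincubated 30 min at room temperature with biotinylated H3(1-18)K9me3 peptide (50 nM) in PBS pH 7.4, 0.01% Tween-20, then compound added for 30 min. AlphaScreen streptavidin donor/nickel chelate acceptor beads (10 ug/mL final), 30 min dark, luminescence read.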
# BAZ2B inh: blocks human BAZ2B. 360,000 tested, 4.4% active. Q9UIF8. Potency, µM (titrated, usually from 114 µM), inactives show top-dose activity change, negative = inhibition, most hits filed as inhibitors. AlphaScreen BAZ2B-H3K14Ac peptide displacement; further: on the % scale 0 is the no-effect control and ±100 the full control effect; nearly all actives have a fitted effect of over 60% in size
#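 AlphaScreen luminescence quantifies BAZ2B engagement of H3K14Ac peptide; the protein and biotinylated peptide are both at 50 nM final, buffer PBS pH 7.4 with 0.01% Tween-20, all steps at room temperature.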
# G9a block: inhibitors of human histone lysine methyltransferase G9a. G9a H3K9 monomethylation, AlphaScreen, 2 h. Potency, µM (series often up to 102 µM), for the others: top-dose activity, negative = inhibition, usual class: inhibitors. 350,000 tested, 8.8% active. AID 504332; further: on the % scale 0 is the no-effect control and ±100 the full control effect; nearly all actives have a fitted effect of over 75% in size
#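 Methyltransferase reactions run at room temperature for 2 h (20 nM enzyme, 500 nM biotin-H3K9 peptide, 20 uM SAM) after a 15 min compound preincubation; product detected by AlphaScreen beads and anti-H3K9me1 antibody.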
# JMJD2A Tudor: inhibitors of human JMJD2A Tudor domain; O75164; AlphaScreen JMJD2A-Tudor / H3K4me3 peptide binding; AID 504339; 390,000 tested, 4.4% active; Potency, µM (top dose mostly 114 µM), for the others: top-dose activity change, negative = inhibition, usual class: inhibitors; further: on the % scale 0 is the no-effect control and ±100 the full control effect; nearly all actives have a fitted effect of over 50% in size
# VDR inhibitor: blocks the human vitamin D receptor. Potency, µM, without a hit: max response, negative = inhibition, hits mostly inhibitors. P11473. 400,000 tested, 0.93% active. VDR-SRC2-3 peptide fluorescence polarization, 2 h; further: on the % scale 0 is the no-effect control and ±100 the full control effect
# Target sequence (P11473 whole entry, looked up): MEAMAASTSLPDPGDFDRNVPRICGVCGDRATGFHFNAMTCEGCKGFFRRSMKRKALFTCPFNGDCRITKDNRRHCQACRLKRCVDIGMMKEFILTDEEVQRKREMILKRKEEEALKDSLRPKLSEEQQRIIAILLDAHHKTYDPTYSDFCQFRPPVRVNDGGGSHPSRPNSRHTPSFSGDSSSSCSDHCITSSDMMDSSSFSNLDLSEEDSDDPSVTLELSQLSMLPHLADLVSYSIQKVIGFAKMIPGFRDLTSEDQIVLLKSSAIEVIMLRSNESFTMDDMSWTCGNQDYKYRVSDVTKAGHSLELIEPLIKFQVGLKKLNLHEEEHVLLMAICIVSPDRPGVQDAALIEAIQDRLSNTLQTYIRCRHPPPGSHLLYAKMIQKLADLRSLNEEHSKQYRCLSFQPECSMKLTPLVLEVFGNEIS
#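 Inhibition of the VDR/SRC2-3 peptide interaction is quantified by fluorescence polarization. Compounds (23 nl, pintool) incubate with the reagents for 2 hours at ambient room temperature.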
# PLK1 PBD inh: blocks phosphopeptide binding to human PLK1 polo-box domain; P53350; Plk1 PBD binding of FITC phosphopeptide, fluorescence polarization; Potency, µM, for inactives: max response, negative = inhibition, usual class: inhibitors; 360,000 tested, 2.8% active; further: series mostly up to about 57 µM; on the % scale 0 is the no-effect control and ±100 the full control effect; nearly all actives have a fitted effect of over 65% in size
# Active calls of the source: *; ? = inconclusive; / = no result given; ! = not confirmed by another sample; [ ] = dose if it differs, or a comment. The list is not random: actives were taken first. Their share in the collection is about 11%. The call rests on the fitted dose curve; in most records, active means well fitted curve in the direction sought with a large enough effect; inconclusive means small, poorly fitted or top-dose-only effect, or another doubt; inactive means no such curve, though single readings can be large; an effect the other way counts as inactive or inconclusive. Potency means the concentration at half of the fitted maximal effect.
SMILES,HP1b chromo inh,BAZ2B inh,G9a block,JMJD2A Tudor,VDR inhibitor,PLK1 PBD inh
O=C(NNc1cc(Cl)cc(Cl)c1)c1sccc1Cl,36.2%,/,/,-26.5%,7.7%,/
COc1ccc(CCNC(=O)c2cc3c(=O)n4cccc(C)c4nc3n2C)cc1,14.4%,-3.0%,2.5%[59 µM],-28.0%,1.4%,/
CC(C)OC(=O)c1ccc(N2C(=O)C3CC=CCC3C2=O)cc1 (stereo not given),36.1%,-4.1%,-0.4%[59 µM],-4.2%,-4.4%,-6.4%
CCN(C(=O)Cc1c(C(=O)O)[nH]c2ccccc12)c1cc(OC)ccc1OC,16.9%,?,10.7%[12.7 µM],?,-14.9%,-3.2%
O=C(Cc1ccccc1)Nc1sc2c(c1C(=O)Nc1ccccc1Cl)CCCC2,-2.3%,-3.8%,7.08µM*,-13.4%,?,/
CCCOc1ccc(C2C(C(=O)c3ccc(C)o3)=C(O)C(=O)N2Cc2ccco2)cc1 (stereo not given),6.8%,?,50.1µM*,-29.1%,-13.8%,-22.7%
CC(C)(C)OC(=O)N(CCc1ccccc1)Cc1cccc(OCc2cccc(NC(=O)c3ccccc3)c2)c1,20.3%,/,/,?,?,23.8µM*
CCOC(=O)c1c(-c2ccc(OC)c(OC)c2)csc1NC(=O)c1ccc(F)cc1,59.3%,0.3%,15.0%[59 µM],15.1%,-27.6%,/
COc1cc2nc(N(C)CCCNC(=O)C3CCCO3)nc(N)c2cc1OC (stereo not given),/,-2.9%,11.2µM*!,/,7.7%,/
COCCn1nnnc1CN(Cc1cc2cc(OC)c(OC)cc2[nH]c1=O)C1CCCC1,24.6%,32.6%,18.1%[59 µM],0.7%,-18.9%,-2.7%
Cc1c(C(=O)NCc2ccccc2Cl)sc2ncnc(N(C)C3CCCCC3)c12,44.5%,1.1%,-21.2%[59 µM],-10.7%,16.9%,/
CCc1nc2ccc(C(=O)NC3CCC(C)CC3)cc2nc1CC (stereo not given),24.2%,-2.6%[57.1 µM],3.6%,?,-25.1%,29.9µM*
CCOC(=O)c1scc(-c2ccccc2)c1S(=O)(=O)Nc1ccccc1OC,-20.0%,?,14.1µM*,-24.3%,13.8%,/
O=S(=O)(Nc1cccc(-c2ccc(N3CCCCC3)nn2)c1)c1ccc(F)cc1F,0.4%,-34.9%,?,-23.7%,-11.0%,/
CC(=O)Nc1sc2c(c1C(c1cccc(Cl)c1)N1CCN(CCO)CC1)CCCC2 (stereo not given),3.7%,?,50.1µM*,?,?,-15.3%
CC12CCC=CC1C(c1ccc3ccccc3c1C=Cc1ccccc1)N(Cc1ccccc1)C2=O (stereo not given),0.4%,/,/,-35.9%,4.0%,/
CCCCC(=O)Nc1ccc(C(=O)N(CC)c2ccccc2C)cc1,25.1%,?,-28.7%,-10.5%,-1.5%,-7.6%
Cc1cccc(CN(C)CCc2ccccn2)c1,?,?,?,3.16µM*,-15.8%,-1.5%
O=[N+]([O-])c1cccc(C(=S)N2CCN(c3ccccc3)CC2)c1,?,?,8.91µM*,-30.1%[57.1 µM],?,11.9µM*
CN(CCc1ccccc1)C(=O)c1cccc(NC(=O)Cc2cccc(NC(=O)C3CCCN(C(=O)c4ccccc4)C3)c2)c1 (stereo not given),33.7%,/,/,-12.3%,-29.8%,-1.8%
Oc1ccc(Cl)cc1/C=N/c1nccs1,23.4%,?,?,-17.5%,3.6%,-26.6%
O=C(Nc1cccc(Cl)c1)c1cccc(N2C(=O)C3CC=CCC3C2=O)c1 (stereo not given),?,?,79.4µM*,-25.9%,-6.7%,-20.3%
COc1cc(C2C3=C(CC(C)(C)CC3=O)N(C)C3=C2C(=O)CC(C)(C)C3)cc(Br)c1O,49.2%,12.2%,70.8µM*,-9.6%,-0.2%,1.7%
COc1cc(-c2[nH]nc3c2C(c2ccoc2)C(C#N)=C(N)O3)cc(OC)c1OC (stereo not given),-4.3%,-37.0%,-27.0%[59 µM],-30.4%,-14.5%,?
COc1ccc(C(=O)C(CN2CCOCC2)c2ccccc2)cc1 (stereo not given),9.4%,5.9%,?,-12.3%,-10.1%,-3.7%
O=C(CN1c2ccccc2Sc2ccccc21)NNC(=S)Nc1ccc(Cl)cc1Cl,12.5%,-5.2%,65.6%[59 µM],-23.0%,-7.5%,-8.4%
C=CCSc1nc(-c2ccccc2)c2cc(Cl)ccc2n1,301.5%,195.2%,41.5%[59 µM],200.7%,12.6%,-3.4%
CCCCN(C)c1nc(-c2ccco2)c2c(c1C#N)CC(C)(C)OC2,32.4%,32.0%,44.7µM*,89.1µM*,20µM*,29.9µM*
